# Assay outcomes deposited in PubChem by National Center for Advancing Translational Sciences (NCATS).
# EPAC1 antagonist: EPAC1 (human) antagonism. O95398. EPAC1 GEF assay, Rap1b-BODIPY-GDP exchange fluorescence. Potency, µM (highest dose often 115 µM), for inactives: top-dose activity change, negative = inhibition, usual class: inhibitors. 360,000 tested, 0.14% active;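 note: plate controls were vehicle for no effect and positive control for full effect; nearly all actives have a fitted effect of over 50% in size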
# VDR inh: vitamin D3 receptor (human) inhibition. VDR-SRC2-3 peptide fluorescence polarization, 2 h. 400,000 tested, 0.93% active. AID 504847. P11473. Potency, µM, without a hit: max response, negative = inhibition, hits mostly inhibitors; note: % is set by controls: 0 for no effect and ±100 for the full control effect
#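 Reagent solutions, kept cold and dark, are dispensed first; compounds are then pinned in at 23 nl, plates briefly spun, and incubated 2 h at ambient temperature. Inhibition of VDR–SRC2-3 peptide binding is read by fluorescence polarization.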
# USP1 inh: USP1/UAF1 (human) deubiquitinase inhibition; 390,000 tested, 0.23% active; O94782; Potency, µM (top dose mostly 57.1 µM), for inactives: at the highest dose activity change, negative = inhibition, most hits filed as inhibitors; recombinant USP1/UAF1, Ub-Rhodamine cleavage fluorescence; note: % is set by controls: 0 for no effect and ±100 for the full control effect; nearly all actives have a fitted effect of over 60% in size
#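 USP1/UAF1 complex (1 nM) preincubated 15 min at room temperature with compound, then Ub-Rho substrate (150 nM final) added. Kinetic fluorescence at 480/540 nm over 6 reads at 60 s intervals; 50 mM HEPES pH 7.8, 0.5 mM EDTA, 0.1 mg/ml BSA, 1 mM TCEP, 0.01% Tween-20.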
# EPAC2 agonist: agonists of human EPAC2 (RAPGEF4); EPAC2 activation, biochemical qHTS; response scale: 100% = 6.5 mM cAMP response; Potency, µM (titrated, usually from 154 µM), without a hit: at the highest dose activation, actives largely listed as activators; 360,000 tested, 0.079% active; AID 720711; note: nearly all actives have a fitted effect of over 50% in size
# Target sequence (Q8WZA2 whole entry, looked up): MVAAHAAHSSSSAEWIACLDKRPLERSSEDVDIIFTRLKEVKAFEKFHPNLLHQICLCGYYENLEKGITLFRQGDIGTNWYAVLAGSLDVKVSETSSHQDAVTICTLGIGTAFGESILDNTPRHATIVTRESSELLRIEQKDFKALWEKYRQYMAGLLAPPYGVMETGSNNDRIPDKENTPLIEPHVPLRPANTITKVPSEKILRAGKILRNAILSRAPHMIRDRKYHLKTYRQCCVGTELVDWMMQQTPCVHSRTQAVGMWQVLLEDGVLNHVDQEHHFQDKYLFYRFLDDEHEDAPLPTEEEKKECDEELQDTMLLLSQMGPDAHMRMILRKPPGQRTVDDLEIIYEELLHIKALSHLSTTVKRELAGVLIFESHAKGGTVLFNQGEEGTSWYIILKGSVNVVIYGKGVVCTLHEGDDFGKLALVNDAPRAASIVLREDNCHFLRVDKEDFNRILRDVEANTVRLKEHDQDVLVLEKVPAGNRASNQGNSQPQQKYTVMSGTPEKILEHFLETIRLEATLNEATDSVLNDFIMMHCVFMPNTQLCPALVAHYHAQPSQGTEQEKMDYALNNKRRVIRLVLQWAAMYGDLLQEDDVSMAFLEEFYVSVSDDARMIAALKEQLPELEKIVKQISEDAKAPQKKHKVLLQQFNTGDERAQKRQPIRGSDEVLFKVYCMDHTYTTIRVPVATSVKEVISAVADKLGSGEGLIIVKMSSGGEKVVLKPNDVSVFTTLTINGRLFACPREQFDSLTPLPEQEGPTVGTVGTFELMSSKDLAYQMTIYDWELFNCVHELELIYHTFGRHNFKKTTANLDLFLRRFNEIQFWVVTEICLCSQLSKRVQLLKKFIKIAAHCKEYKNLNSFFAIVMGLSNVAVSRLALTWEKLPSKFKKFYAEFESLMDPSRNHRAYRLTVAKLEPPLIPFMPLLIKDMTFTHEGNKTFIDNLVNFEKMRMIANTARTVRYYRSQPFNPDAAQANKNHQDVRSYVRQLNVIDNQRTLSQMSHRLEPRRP
#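 Fluorescence exchange assay: 100 nM EPAC2 with 250 nM RAP1B-BODIPY-GDP and 50 uM GDP; compounds tested as a concentration-titration series (qHTS). Loss of Rap1-bound BODIPY-GDP fluorescence read at 480/540 nm; data normalized to 6.5 mM cAMP.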
# EPAC1 ag: EPAC1 (human) agonism; 360,000 tested, 0.073% active; O95398; EPAC1 agonist qHTS, biochemical assay; response scale: 100% = response to 6.5 mM cAMP; Potency, µM (highest dose often 154 µM), for the others: at the top dose activation, most hits filed as activators; note: nearly all actives have a fitted effect of over 60% in size
#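 Compounds were pinned as a concentration titration into mixtures of EPAC1 (100 nM), BODIPY-GDP-loaded Rap1B (250 nM) and GDP (50 uM). After 5 min at room temperature, fluorescence was followed for 30 min; activity was scaled to 6.5 mM cAMP.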
# EPAC2 antag: antagonists of human EPAC2; Potency, µM (doses to about 114 µM), inactives show at the highest dose activity, negative = inhibition, hits mostly inhibitors; 360,000 tested, 0.18% active; EPAC2 GEF exchange of Rap1B-BODIPY-GDP, fluorescence; Q8WZA2; AID 720708; note: % is set by controls: 0 for no effect and ±100 for the full control effect; nearly all actives have a fitted effect of over 45% in size
# * = called active by the depositor; ? = inconclusive; . = not tested or not shown; ! = a repeat was not active; [ ] = dose if it differs, or a comment. This is a sample that favours compounds with a hit; in the whole collection about 1.2% have one here. Calls come from the whole dose curve; as a rule, active = well fitted curve in the direction sought with a large enough effect; inconclusive = small, poorly fitted or top-dose-only effect, or another doubt; inactive = no such curve, though single readings can be large; an effect the other way counts as inactive or inconclusive. Potency is the fitted concentration of half-maximal effect.
SMILES,EPAC1 antagonist,VDR inh,USP1 inh,EPAC2 agonist,EPAC1 ag,EPAC2 antag
O=C(N/N=C/C=C\c1ccco1)c1ccccn1,?,79µM*,-8%,-5%,-6%,-5%
N#C/C(=C\c1cc(Br)c(O)c(Br)c1)c1nc2ccccc2c(=O)[nH]1,.,-12%,28µM*,.,.,.
FC(F)(F)c1cccc(N2CCN(Cc3nnc(-c4ccc5c(c4)OCO5)o3)CC2)c1,.,-6%,-9%,.,.,.
O=C1C(Cl)=C(NCCCO)C(=O)c2ccccc21,-21%,-10%,?,-4%,3%,-12%
Cn1cnc([N+](=O)[O-])c1S(=O)(=O)Oc1cccc2ccccc12,-6%,?,?,-2%,-12%,-19%
COc1ccc(/C=C2\SC(=S)N(NS(=O)(=O)c3ccc(C)cc3)C2=O)c(OC)c1,?,-14%,-24%,-18%,-1%,-13%
Cc1nc2c3cc(F)ccc3n(Cc3ccccc3F)c2s1,-18%,50µM*,-11%,5%,5%,?
COc1ccccc1C(=O)NNC(=O)CCCN1C(=O)/C(=C/c2cccs2)SC1=S,7%,-5%,-29%,100µM*,2%,15%
COC(=O)c1c(NC(=O)/C=C/C(=O)O)sc(C)c1-c1ccc(C)cc1,-13%,?,-23%,-1%,-2%,-29%
Cc1ccc(NC(=O)CSc2nc3c(sc4ccccc43)c(=O)n2CCCC(=O)NC2CCCC2)cc1C,.,-1%,2%,.,.,.
O=C(/C=C/c1cn(-c2ccccc2)nc1-c1cccnc1)N1CCCC1,2%,-1%,-23%,-2%,-4%,7%
O=C(CCN1C(=O)/C(=C/c2ccccc2Cl)SC1=S)Nc1ccccc1C(=O)O,-18%,79µM*,?,-1%,-3%,-20%
COC(=O)[C@@]1(Cc2ccc(OC)cc2)[C@@H]2C(=CC(=O)[C@H]2CC(=O)C(=O)N2CCCC2)CN1C(=O)c1ccccc1,-8%,89µM*,-14%,-4%,-5%,-2%
N#C/C(=C\c1c(Oc2ccc(Br)cc2)nc2ccccn2c1=O)c1nc2ccccc2s1,.,40µM*,-5%,.,.,.
COC(=O)N1C(=O)[C@](CC(C)C)(c2ccccc2)N1C(=O)OC,-14%,79µM*,?,7%,-9%,9%
C/C(CC1CC2=C(CC1(C)C)C(C)(C)CCC2)=N\NC(N)=S (stereo unspecified),16%,79µM*,-7%,14%,12%,10%
O=C(c1ccncc1)N1CCC[C@@]2(CCN(c3cccc(-c4ccccc4)c3)C2)C1,.,40µM*,.,.,.,.
O/C(=C\c1ccc2ccccc2n1)c1ccncc1,5%,1%,?,5%,-10%,7%
O=C1C2C3CC(C2C(=O)N1c1cccc(Cl)c1)[C@H](O)C3O (stereo partly specified),-20%,-8%,-23%,1%,3%,4%
Cc1cc(C)n2c(=O)c3ccc(Cl)cc3nc2c1C#N,-5%,-11%,-4%,10%,3%,2%
c1ccc2oc(-c3csc(NCC4CCCO4)n3)cc2c1 (stereo unspecified),-6%,79µM*,-2%,16%,6%,-11%
CSCCC(C(=O)O)N1C(=O)c2ccc(C(=O)O)cc2C1=O (stereo unspecified),5%,23%,-15%,10µM*,3%,-5%
COc1cc(NC(=O)NS(=O)(=O)c2ccc(C)cc2)cc(OC)c1,18%,2%,-19%,-10%,1%,16%[57.1 µM]
CCC(=O)Nc1ccc(C=C(C(C)=O)C(C)=O)cc1,0%,79µM*,-10%,9%,7%,6%
CN1CCN(C2=C(Cl)C(=O)C(c3cnc(N4CCCCC4)s3)=C(Cl)C2=O)CC1,-15%,50µM*,?,-1%,0%,13%
SMILES,EPAC1 antagonist,VDR inh,USP1 inh,EPAC2 agonist,EPAC1 ag,EPAC2 antag
COc1ccc(S(=O)(=O)n2c([N+](=O)[O-])cnc2C)c(C)c1C,7%,-5%,-13%,4%,13%,-17%
COc1cccc(NC(=O)CN(C)C(=O)CNC(=O)c2ccc(Oc3ccccc3)cc2)c1,1%,-2%,-21%,10%,63µM*,4%
COc1ccccc1NC(=O)/C=C\C(=O)O,2%,-10%,0%,7%,0%,4%
Fc1ccc(C[n+]2csc3ccccc32)cc1,-13%,40µM*,-21%,-8%,13%,-1%
C=CCSc1nc2ccccc2c(=O)n1C1CCOC(C)(C)C1 (stereo unspecified),-4%,10%,-14%,7%,-2%,?
NCCCC[C@H](NC(=O)CNC(=O)[C@@H]1CCCN1C(=O)[C@H](Cc1ccc(O)cc1)NC(=O)CN)C(=O)N[C@@H](Cc1ccccc1)C(=O)O,.,6%,.,.,.,.
COCCNC(=O)CSc1nc2cc3c(cc2c(=O)n1Cc1ccc(C(=O)NCCc2ccc(OC)c(OC)c2)cc1)OCO3,.,0%,-26%,.,.,.
COc1cccc(/C(O)=C/c2nc3ccc(C(=O)NCCc4ccc(Cl)cc4)cc3[nH]c2=O)c1,-10%,2%,?,112µM*,?,52%
Oc1ccc(Br)cc1CNc1cccc2cccnc12,12%,-13%,?,13%,10%,?
O=C1C[C@H](c2ccc3ccccc3c2)N1S(=O)(=O)c1ccccc1[N+](=O)[O-],.,-19%,.,.,.,.
O=C(c1ccco1)N1CCC2(CCCN(C(c3ccccc3)c3ccccc3)C2)CC1,.,35µM*,.,.,.,.
COc1cc(C(=O)c2ccccc2)c([N+](=O)[O-])cc1OC,-3%,-7%,-14%,3%,-9%,79µM*
NCCCCCCCCCCNCCCN,.,6%,.,.,.,.
